Experiment [1] can be described thus: Cell Viability - BJ (AID 421; calls by dose curve;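 further: potency means the concentration at half of the fitted maximal effect; cells exposed to compound for 40 hours at 37 °C before readout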). The note with it: BJ fibroblast viability, qHTS. The gist of the method: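 Normal human BJ foreskin fibroblasts, 1500/well in complete medium, treated 40 hr at 37 °C. Cellular ATP by CellTiter-Glo luminescence; normalized to DMSO and 100 uM tamoxifen, AC50 from Hill fit.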
Experiment [2] can be described thus: Cell Viability - HUV-EC-C (AID 542).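 Further: cells exposed to compound for 40 hours; on the % scale 0 is the no-effect control and ±100 the full control effect; nearly all actives have a fitted effect of over 35% in size.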 As to conditions: HUV-EC-C endothelial cell viability, qHTS; series mostly up to 92.2 µM. The method, boiled down: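 Decrease in cellular ATP, quantified by luciferase luminescence, reflects toxicity in normal human vascular endothelial HUV-EC-C cells given compound for 40 hr in complete culture medium. Values are AC50s from concentration-response curves.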
On the technique in general: In qHTS, concentration-response curves come from the screen itself.

Experiment [3] is described as follows: Cellular Toxicity (caspase-3) HUV-EC-C (AID 656). As to conditions: HUV-EC-C cells, caspase-3 activation (apoptosis), vehicle = 0, 100 µM tamoxifen = 100%; series mostly up to 92.2 µM. The gist of the method: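 Read-out: luminescence proportional to caspase 3/7 activity, measured 20 min after adding Caspase-Glo 3/7 reagent. Cells (HUV-EC-C) had received compound for 16 hr at 37°C. Increases relative to DMSO and 100 uM tamoxifen gave concentration-response AC50 values.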

The nature of experiment [4]: Cellular Toxicity (caspase-3) MRC-5 (AID 659). The note with it: MRC-5 cells, luminescence, normalized: DMSO 0%, 10 µM staurosporine 100%; series mostly up to 91.7 µM. The gist of the method:
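Luminescence from caspase-cleaved aminoluciferin substrate (Caspase-Glo 3/7, 1 hr RT) reports caspase 3/7 activity in MRC-5 lung fibroblasts after 16 hr compound exposure. Normalized to DMSO basal and 10 uM staurosporine as 100%; AC50 from Hill fits.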

The nature of experiment [5]: Cellular Toxicity (caspase-3) Mesangial (AID 660).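 Further: cells exposed to compound for 16 h before the caspase read.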 As to conditions: mesangial cells, normalized: DMSO 0%, 100 µM tamoxifen 100%; series mostly up to 91.7 µM. The gist of the method: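 Concentration-response qHTS: compound-induced rise in caspase 3/7 luminescence in human mesangial cells after 16 h, normalized to DMSO and 100 uM tamoxifen controls.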
A short description of experiment [6]: Cellular Toxicity (caspase-3) SK-N-SH (AID 661). As to conditions: SK-N-SH caspase-3 activation, qHTS; series mostly up to 91.7 µM. The method, boiled down:
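Caspase 3/7 activation is measured as a luminescence increase from aminoluciferin released by substrate cleavage in SK-N-SH cells after 16 hr compound treatment; values are AC50 from concentration-response curves.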

Experiment [7] is described as follows: Cellular Toxicity (caspase-3) Hek293 (AID 664).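 Further: cells exposed to compound for 16 h at 37 °C before readout.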 The note with it: HEK293 caspase-3 activation, DMSO = 0%, 100 µM tamoxifen = 100%; at 92.2 µM (top of the series). The gist of the method:
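Activation of caspase-3/7 is measured as increased luminescence from cleaved peptide-aminoluciferin substrate in HEK293 cells treated 16 hours at 37 °C. AC50 values come from Hill-equation fits of concentration-response data.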

Experiment [8] in a line: Cellular Toxicity (caspase-3) NIH 3T3 (AID 666).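 Further: caspase signal read after 16 h compound exposure.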 Further: potency means the concentration at half of the fitted maximal effect.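 On caspase-3 activation: 0% = DMSO basal and 100% = 100 µM tamoxifen stimulation.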 The note with it: NIH 3T3 caspase-3 activation, apoptosis/toxicity; series mostly up to 92.2 µM. The method, boiled down: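 Concentration-response qHTS in NIH 3T3 mouse fibroblasts scores caspase-3/7 activation as rising luminescence after 16 hr compound exposure. Signals are scaled between DMSO-only and 100 uM tamoxifen.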

Experiment [9] can be described thus: Cell Viability - LYMP1-002 - Assay at 16 hr (AID 948).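 Further: 0% = DMSO alone and full effect = 92 µM tetraoctylammonium bromide.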 As to conditions: LYMP1-002 lymphoblastoid cell viability; series mostly up to 92.2 µM. The gist of the method: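 Acute cytotoxicity is scored as a concentration-dependent fall in intracellular ATP in a human lymphoblastoid line (LYMP1-002) after 16 hr compound exposure at 37 C, measured by luciferase luminescence.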

The nature of experiment [10]: MultiTox-Fluor Cytotoxicity Assay - LYMP1-003 - Live Cells (AID 962).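 Further: 0% = DMSO only and full loss = 92 µM tetraoctylammonium bromide; cytotoxic hits lower the live-cell protease signal.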 As to conditions: LYMP1-003 lymphoblastoid cells, MultiTox-Fluor live-cell protease fluorescence; series mostly up to 92.2 µM. The method, boiled down: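 Cells plated at 2500 per well and incubated 5 hr; compounds added and incubated 16 hr at 37 C; MultiTox-Fluor reagent added for 60 min at room temperature; fluorescence of liberated AFC measured at 405/510 nm.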

Experiment [11] in a line: Cell Viability - LYMP2-003 (AID 965).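 Further: cells exposed to compounds for 24 h before reading; 0% = DMSO only and full effect = 92 µM tetraoctylammonium bromide; nearly all actives have a fitted effect of over 50% in size.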 The note with it: LYMP2-003 lymphoblastoid cell viability; series mostly up to 92.2 µM. The method, boiled down: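 Acute cytotoxicity is scored as a concentration-dependent drop in intracellular ATP, measured by luciferase luminescence in human lymphoblastoid cells treated for 24 hours at 37 C. AC50 values derive from Hill-equation modelling.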

The nature of experiment [12]: Cell Viability - LYMP2-013 (AID 970).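 Further: cells exposed to compound for 24 h at 37 °C; nearly all actives have a fitted effect of over 55% in size.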 Further: potency means the concentration at half of the fitted maximal effect. The note with it: LYMP2-013 lymphoblastoid cells viability; series mostly up to 92.2 µM. The method, boiled down: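 Acute toxicity was measured in human lymphoblastoid cells (2500/well) exposed to compound titrations for 24 hr, with ATP luminescence (CellTiter-Glo) as read-out and AC50 fitted by Hill equation.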
Experiment [13] is described as follows: Cell Viability - LYMP2-015 (AID 971). Further: nearly all actives have a fitted effect of over 55% in size. Further: potency means the concentration at half of the fitted maximal effect. The note with it: LYMP2-015 lymphoblastoid cell viability; series mostly up to 92.2 µM. The gist of the method: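 Acute toxicity was scored as a concentration-dependent drop in intracellular ATP in lymphoblastoid cells after 24 hr compound exposure in complete medium. Detection used CellTiter-Glo luciferase luminescence.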

Experiment [14] is described as follows: Cell Viability - LYMP2-017 (AID 972).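 Further: cells exposed to compound for 24 hours at 37 °C; nearly all actives have a fitted effect of over 55% in size.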 Further: potency means the concentration at half of the fitted maximal effect. The note with it: LYMP2-017 lymphoblastoid cell viability; series mostly up to 92.2 µM. The gist of the method: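 Steps: plate 2500 lymphoblastoid cells per well; incubate 5 hr at 37 C; add compound across a concentration series and incubate 24 hr at 37 C; add CellTiter-Glo and read luminescence after 30 min at room temperature; fit Hill curves for AC50.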

Experiment [15] is described as follows: Cell Viability - LYMP2-007 (AID 979).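 Further: cells exposed to compound for 24 h before reading; nearly all actives have a fitted effect of over 60% in size.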 Further: potency means the concentration at half of the fitted maximal effect. As to conditions: LYMP2-007 lymphoblastoid cell viability; series mostly up to 92.2 µM. The gist of the method:
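Acute toxicity is scored as a concentration-dependent fall in intracellular ATP in human lymphoblastoid cells treated 24 hr at 37 C, measured by luciferase luminescence; Hill-equation modelling yields AC50.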

Experiment [16] can be described thus: qHTS Assay for Identification of Small Molecule Inducers of Hypoxia Response (AID 2120; active means well fitted curve in the direction sought with a large enough effect in the signal ratio, with a control signal flat, not every such curve was filed as active; the % refers to the signal ratio; further: 0% is about no effect). As to conditions: hypoxia response reporter cells, beta-lactamase ratio readout; series mostly up to 104 µM. The gist of the method: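 Induction of beta-lactamase reporter activity was measured in CellSensor HRE-bla ME-180 cells after 17 h compound treatment at 37 degrees C, using CCF4 substrate and the 460nm/530nm emission ratio to derive AC50 values.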

The target in experiment [17] is Peroxisome proliferator-activated receptor alpha (Homo sapiens) (UniProt Q07869). The experiment is described as follows: qHTS assay for small molecule agonists of the peroxisome proliferator-activated receptor alpha (PPARalpha) signaling pathway (AID 651778). Further: % of control where 0% means no effect. As to conditions: PathHunter PPARalpha complementation, chemiluminescence, 6 h; active compounds read high. The gist of the method: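 Cells plated at 2,000/well and held overnight at 37 C, 5% CO2, then compound added by pin tool for 6 hr; after PathHunter detection reagent and 60 min at room temperature, chemiluminescence from enzyme complementation was read.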

Experiment [18] can be described thus: qHTS assay for small molecule agonists of the antioxidant response element (ARE) signaling pathway measured by Nrf2-dependant transcriptional activity - cell viability counter screen (AID 720653; active means well fitted curve in the direction sought with a large enough effect in the repeat runs; an effect the other way counts as inactive or inconclusive; further: on the % scale 0 is the no-effect control and ±100 the full control effect). As to conditions: ARE-bla HepG2 viability, CellTiter-Glo ATP luminescence, 16 h; active compounds read low. The gist of the method: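 ARE-bla HepG2 cells (2,000/well) rested 5 hrs at 37C/5% CO2, then exposed to compounds in DMSO for 16 hrs. Viability was read in the same wells as intracellular ATP by luminescence, 30 min at room temperature after reagent addition.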

A short description of experiment [19]: qHTS assay for cell viability of the p53RE-bla HCT-116 cell line (AID 743292). Further: on the % scale 0 is the no-effect control and ±100 the full control effect; nearly all actives have a fitted effect of over 55% in size. The note with it: p53RE-bla HCT-116 viability, ATP luminescence, 16 h; series mostly up to 95 µM. The gist of the method:
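ATP-based luminescence, 16 h compound exposure at 37 C, p53RE-bla HCT-116 cells at 4,000/well.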

Experiment [20] can be described thus: MultiTox-Fluor Cytotoxicity Assay - LYMP1-001 - Dead Cells (AID 946).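 Further: 0% = DMSO and 100% = tetraoctylammonium bromide.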 The note with it: LYMP1-001 lymphoblastoid cells, dead-cell protease fluorescence; series mostly up to 92.2 µM. The method, boiled down: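 LYMP1-001 lymphoblastoid cells (2500/well) treated 16 h at 37 C. Dead-cell protease cleavage of bis-AAF-R110 read at Ex/Em 485/520. Normalized to DMSO and 15 uM tetraoctylammonium bromide; AC50 from Hill fits.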

Structures are written as SMILES. Where “and” joins values, the source holds several entries; their conditions need not be identical. Equal entries are not always repeated. A number with no mark means an inactive call. Records with an inconclusive call do not appear. Calls of active or inactive are those of the source. Unless noted, the call rests on the fitted dose curve; in most records, active means well fitted curve in the direction sought with a large enough effect; inconclusive means small, poorly fitted or top-dose-only effect, or another doubt; inactive means no such curve, though single readings can be large; an effect the other way counts as inactive or inconclusive.

Chain of Peroxisome proliferator-activated receptor alpha (Homo sapiens) (Q07869 whole entry, looked up): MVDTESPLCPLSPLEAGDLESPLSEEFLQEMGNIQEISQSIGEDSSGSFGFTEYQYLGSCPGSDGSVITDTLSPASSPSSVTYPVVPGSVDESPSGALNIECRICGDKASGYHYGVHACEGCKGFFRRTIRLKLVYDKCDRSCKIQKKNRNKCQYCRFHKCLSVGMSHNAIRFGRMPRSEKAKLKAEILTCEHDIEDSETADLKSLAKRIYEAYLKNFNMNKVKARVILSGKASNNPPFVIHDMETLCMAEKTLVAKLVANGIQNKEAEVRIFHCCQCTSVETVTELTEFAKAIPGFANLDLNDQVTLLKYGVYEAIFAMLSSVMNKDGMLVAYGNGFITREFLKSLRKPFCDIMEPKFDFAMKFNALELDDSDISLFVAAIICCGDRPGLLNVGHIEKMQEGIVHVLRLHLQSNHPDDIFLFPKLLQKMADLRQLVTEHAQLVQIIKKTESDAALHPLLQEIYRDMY

With `O=[N+]([O-])c1c(Cl)c(Cl)c(Cl)c(Cl)c1Cl`, the Potency in experiment [1] is > 92 µM; in experiment [8], 31.6 µM (active). The Potency result in experiment [2], in experiment [6], in experiment [11], in experiment [12], in experiment [13] and in experiment [14] was “inactive” throughout. Moreover, the Potency entry in experiment [15], in [16] and in experiment [19] was “inactive” throughout. For the same molecule, the outcome in experiment [3], in experiment [4], in experiment [5], in [9] and in experiment [10] was inactive. In experiment [7], the caspase-3 activation was 2.86%. Also, the max response in experiment [17] was 3.1% and -1.25%; in experiment [18], -5.67% and 10.2%.
With `CC(C)OC(=O)Cc1ccccc1`, in experiment [1], the Potency is > 92 µM. For the same molecule, the Potency result in experiment [2], in experiment [6], in [8], in experiment [11], in experiment [12] and in experiment [13] was “inactive” each time. Further, the Potency result in experiment [14], in [15], in experiment [16] and in [19] was “inactive” each time. Moreover, the molecule was called inactive in experiment [3], in [4], in experiment [5], in [20], in experiment [9] and in [10]. Further, the caspase-3 activation in experiment [7] is 0.719%. The results for the max response in [17] and in experiment [18] were 0.38% and -4.02%, respectively.
In the case of `N#CC(Br)Br`, the Potency in experiment [1] was > 92 µM; in experiment [14], 39.8 µM (active); in experiment [15], 39.8 µM (active). Also, the Potency entry in experiment [2], in [6], in experiment [8], in [11], in experiment [16] and in experiment [19] was “inactive” in each case. The outcome in experiment [3], in experiment [4], in experiment [5], in experiment [20], in experiment [9] and in experiment [10] was inactive. The caspase-3 activation in [7] is 5.88%. Also, the max response is -1.13% in experiment [17] and -8.42% in experiment [18].
Turning to `O=[N+]([O-])/C=C/c1ccccc1`, the Potency in experiment [1] was > 92 µM; in experiment [8] it was 25.1 µM (active); in experiment [12], 50.1 µM (active); in experiment [13], 39.8 µM (active); in experiment [14] it was 50.1 µM (active); in experiment [15], 31.6 µM (active). Moreover, the result in [3], in experiment [4], in [5], in experiment [20], in experiment [9] and in experiment [10] was inactive. Besides, the Potency entry in experiment [6], in experiment [16] and in experiment [19] was “inactive” throughout. Also, the caspase-3 activation in experiment [7] was -2.17%. For the same molecule, the max response was -1.42% in experiment [17] and -1.14% in experiment [18].
With `CC(C)[N+](=O)[O-]`, the Potency in experiment [1] is > 92 µM. Also, the Potency entry in [2], in experiment [6], in [8], in [11], in experiment [12] and in experiment [13] was “inactive” in each case. For the same molecule, the Potency result in experiment [14], in experiment [15], in experiment [16] and in experiment [19] was “inactive” in each case. Further, the result in experiment [3], in [4], in [5], in [20], in experiment [9] and in [10] was inactive. For the same molecule, the caspase-3 activation in experiment [7] was -0.5%. For the same molecule, the max response in [17] was -6.42%; in experiment [18], 1.53%.
As for `O=[N+]([O-])c1ccccc1-c1ccccc1`, in experiment [1], the Potency is > 92 µM. Further, the Potency entry in experiment [2], in [6], in experiment [8], in experiment [11], in experiment [12] and in experiment [13] was “inactive” each time. Besides, the Potency result in experiment [14], in experiment [15], in [16] and in experiment [19] was “inactive” each time. Also, the outcome in experiment [3], in [4], in experiment [5], in experiment [20], in experiment [9] and in experiment [10] was inactive. Moreover, the caspase-3 activation in experiment [7] was -1.39%. The max response in experiment [17] was -6.56%; in [18], 1.78%.

(Values after PubChem BioAssay (NCATS).)
